Assay results taken from PMC7862700, “An all-to-all approach to the identification of sequence-specific readers for epigenetic DNA modifications on cytosine”.

Columns and labels:
Assay in all cases: DAPPL (digital affinity profiling via proximity ligation, sequencing); 10 mM Tris-HCl pH 7.5, 50 mM NaCl, 1 mM DTT, 4% glycerol, room temperature, 30 min; GST-TFs on glutathione beads, 16-mer random dsDNA library, 0.1% formaldehyde crosslink after washing; high values mean tight binding
FEV = target: T1, FEV (Homo sapiens, UniProt Q99581 1-238); conditions: protein: recombinant; tags: N-terminal GST; dsDNA, one strand shown
T1 sequence: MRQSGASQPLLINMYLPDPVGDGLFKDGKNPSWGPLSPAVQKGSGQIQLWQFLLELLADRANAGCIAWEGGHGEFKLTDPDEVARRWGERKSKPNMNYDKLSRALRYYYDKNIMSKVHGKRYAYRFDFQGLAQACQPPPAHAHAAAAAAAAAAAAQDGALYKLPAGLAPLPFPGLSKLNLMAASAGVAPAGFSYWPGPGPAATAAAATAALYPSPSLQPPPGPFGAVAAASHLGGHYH
Summary of the method: (§1)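 Yeast served to express human transcription factors as GST fusions, which were then captured on glutathione beads and labelled with DNA barcodes. Pooled with a tag-only sample, they were incubated with 200 nmole of a 16-mer random double-stranded DNA library for 30 min at room temperature in Tris/NaCl/DTT/glycerol buffer, washed, crosslinked with 0.1% formaldehyde, ligated by proximity, amplified by PCR and sequenced. Dividing each hexamer's read frequency for a factor by its frequency for the tag-only sample gives the binding signal.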

ETV5 = ETV5 (Homo sapiens, UniProt P41161 1-510); conditions: protein: recombinant; tags: N-terminal GST; dsDNA, one strand shown
Chain of ETV5 (P41161 whole entry): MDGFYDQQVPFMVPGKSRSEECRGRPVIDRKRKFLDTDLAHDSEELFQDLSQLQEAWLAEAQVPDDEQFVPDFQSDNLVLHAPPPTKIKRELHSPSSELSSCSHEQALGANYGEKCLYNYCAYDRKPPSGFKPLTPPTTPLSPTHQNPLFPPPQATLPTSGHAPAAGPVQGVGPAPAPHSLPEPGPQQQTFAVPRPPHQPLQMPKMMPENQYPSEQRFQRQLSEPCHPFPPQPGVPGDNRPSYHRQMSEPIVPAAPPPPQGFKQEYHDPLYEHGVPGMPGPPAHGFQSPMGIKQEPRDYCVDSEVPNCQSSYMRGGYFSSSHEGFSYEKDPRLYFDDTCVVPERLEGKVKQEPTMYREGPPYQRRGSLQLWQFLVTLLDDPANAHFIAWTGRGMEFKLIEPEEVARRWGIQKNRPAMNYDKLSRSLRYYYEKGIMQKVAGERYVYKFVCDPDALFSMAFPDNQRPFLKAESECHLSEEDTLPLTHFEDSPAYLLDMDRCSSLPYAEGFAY
Summary of the method: as §1

HSF1 = HSF1 (Homo sapiens, UniProt Q00613 1-529); conditions: protein: recombinant; tags: N-terminal GST; chain copies: 3; dsDNA, one strand shown
Chain of HSF1 (Q00613 whole entry): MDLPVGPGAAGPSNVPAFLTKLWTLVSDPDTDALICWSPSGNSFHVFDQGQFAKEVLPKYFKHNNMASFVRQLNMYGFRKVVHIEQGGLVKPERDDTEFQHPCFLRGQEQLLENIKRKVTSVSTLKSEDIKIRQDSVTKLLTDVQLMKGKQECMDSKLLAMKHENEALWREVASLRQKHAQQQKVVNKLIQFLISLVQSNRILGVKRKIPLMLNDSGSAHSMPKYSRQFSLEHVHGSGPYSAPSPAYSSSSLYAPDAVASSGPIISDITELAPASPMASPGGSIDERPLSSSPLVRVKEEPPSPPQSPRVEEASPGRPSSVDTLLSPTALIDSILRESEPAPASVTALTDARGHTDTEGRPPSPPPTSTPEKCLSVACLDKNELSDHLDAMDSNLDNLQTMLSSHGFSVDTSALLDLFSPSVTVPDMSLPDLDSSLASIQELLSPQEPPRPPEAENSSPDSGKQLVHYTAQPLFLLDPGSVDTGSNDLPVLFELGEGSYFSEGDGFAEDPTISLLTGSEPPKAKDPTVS
Summary of the method: as §1

SPIC = target: T2, SPIC (Homo sapiens, UniProt Q8N5J4 1-248); conditions: protein: recombinant; tags: N-terminal GST; dsDNA, one strand shown
T2 sequence: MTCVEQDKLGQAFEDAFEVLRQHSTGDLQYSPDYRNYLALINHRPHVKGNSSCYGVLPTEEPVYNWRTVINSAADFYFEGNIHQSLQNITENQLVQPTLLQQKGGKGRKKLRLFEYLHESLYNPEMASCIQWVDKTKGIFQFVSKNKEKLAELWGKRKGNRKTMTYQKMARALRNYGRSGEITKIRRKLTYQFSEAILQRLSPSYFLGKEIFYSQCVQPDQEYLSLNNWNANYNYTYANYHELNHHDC
Summary of the method: as §1

ELF4 = ELF4 (Homo sapiens, UniProt Q99607 1-663); conditions: protein: recombinant; tags: N-terminal GST; dsDNA, one strand shown
Chain of ELF4 (Q99607 whole entry): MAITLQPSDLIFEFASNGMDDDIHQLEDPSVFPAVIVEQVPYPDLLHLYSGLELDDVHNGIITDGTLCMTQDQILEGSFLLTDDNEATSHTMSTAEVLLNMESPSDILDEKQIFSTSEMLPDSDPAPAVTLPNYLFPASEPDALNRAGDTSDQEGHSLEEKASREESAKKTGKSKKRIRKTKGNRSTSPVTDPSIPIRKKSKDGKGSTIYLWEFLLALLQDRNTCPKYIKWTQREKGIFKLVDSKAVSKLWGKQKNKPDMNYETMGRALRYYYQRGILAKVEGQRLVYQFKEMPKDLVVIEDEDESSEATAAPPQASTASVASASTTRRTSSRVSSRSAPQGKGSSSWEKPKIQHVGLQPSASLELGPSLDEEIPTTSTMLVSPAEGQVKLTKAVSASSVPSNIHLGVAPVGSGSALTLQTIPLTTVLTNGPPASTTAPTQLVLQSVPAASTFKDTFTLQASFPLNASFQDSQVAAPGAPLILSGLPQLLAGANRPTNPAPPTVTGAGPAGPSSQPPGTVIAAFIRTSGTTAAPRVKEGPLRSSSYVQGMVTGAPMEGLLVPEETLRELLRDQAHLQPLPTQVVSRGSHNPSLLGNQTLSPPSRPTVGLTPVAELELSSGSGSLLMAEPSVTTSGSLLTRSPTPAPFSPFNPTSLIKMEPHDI
Summary of the method: as §1

ELK4 = target: T3, ELK4 (Homo sapiens, UniProt P28324-2 1-405); conditions: protein: recombinant; tags: N-terminal GST; dsDNA, one strand shown
T3 sequence: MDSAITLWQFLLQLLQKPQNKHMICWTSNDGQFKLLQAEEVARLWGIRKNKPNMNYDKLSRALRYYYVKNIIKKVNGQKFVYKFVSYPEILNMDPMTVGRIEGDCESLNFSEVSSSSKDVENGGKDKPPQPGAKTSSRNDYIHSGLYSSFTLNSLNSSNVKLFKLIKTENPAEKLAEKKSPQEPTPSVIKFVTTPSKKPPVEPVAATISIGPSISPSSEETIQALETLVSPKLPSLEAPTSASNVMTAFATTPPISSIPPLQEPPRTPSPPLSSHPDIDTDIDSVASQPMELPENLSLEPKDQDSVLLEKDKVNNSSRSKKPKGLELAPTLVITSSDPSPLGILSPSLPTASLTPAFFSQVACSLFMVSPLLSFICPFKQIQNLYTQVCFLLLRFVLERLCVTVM
Summary of the method: as §1

ETV2 = target: T4, ETV2 (Homo sapiens, UniProt O00321 1-342); conditions: protein: recombinant; tags: N-terminal GST; dsDNA, one strand shown
T4 sequence: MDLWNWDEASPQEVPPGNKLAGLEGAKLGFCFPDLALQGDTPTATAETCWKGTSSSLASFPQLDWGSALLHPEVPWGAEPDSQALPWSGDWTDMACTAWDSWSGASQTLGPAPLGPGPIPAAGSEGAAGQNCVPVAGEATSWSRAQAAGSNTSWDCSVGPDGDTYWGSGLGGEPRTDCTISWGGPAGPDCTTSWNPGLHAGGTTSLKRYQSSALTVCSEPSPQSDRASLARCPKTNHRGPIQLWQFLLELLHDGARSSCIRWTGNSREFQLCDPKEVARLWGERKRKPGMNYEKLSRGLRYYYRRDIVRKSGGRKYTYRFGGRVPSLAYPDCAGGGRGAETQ
Summary of the method: as §1

ELF3 = target: T5, ELF3 (Homo sapiens, UniProt P78545 1-371); conditions: protein: recombinant; tags: N-terminal GST; dsDNA, one strand shown
T5 sequence: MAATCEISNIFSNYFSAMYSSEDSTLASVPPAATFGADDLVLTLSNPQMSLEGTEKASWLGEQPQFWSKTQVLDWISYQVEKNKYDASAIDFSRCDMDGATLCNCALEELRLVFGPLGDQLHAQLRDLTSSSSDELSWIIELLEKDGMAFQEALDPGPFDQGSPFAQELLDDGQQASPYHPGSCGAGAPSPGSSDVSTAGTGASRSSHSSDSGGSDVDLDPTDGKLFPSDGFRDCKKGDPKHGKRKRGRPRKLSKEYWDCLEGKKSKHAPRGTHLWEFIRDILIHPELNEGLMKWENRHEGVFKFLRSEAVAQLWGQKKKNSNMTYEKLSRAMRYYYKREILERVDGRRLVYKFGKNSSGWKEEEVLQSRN
Summary of the method: as §1

CRX = CRX (Homo sapiens, UniProt O43186 1-299); conditions: protein: recombinant; tags: N-terminal GST; dsDNA, one strand shown
Chain of CRX (O43186 whole entry): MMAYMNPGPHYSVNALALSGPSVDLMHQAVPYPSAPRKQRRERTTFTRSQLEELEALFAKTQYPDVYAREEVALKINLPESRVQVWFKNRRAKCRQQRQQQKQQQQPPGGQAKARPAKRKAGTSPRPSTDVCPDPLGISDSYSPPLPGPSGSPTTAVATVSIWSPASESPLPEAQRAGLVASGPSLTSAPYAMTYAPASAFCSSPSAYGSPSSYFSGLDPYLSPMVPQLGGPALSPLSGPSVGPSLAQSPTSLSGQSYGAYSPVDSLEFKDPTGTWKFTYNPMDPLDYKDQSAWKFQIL
Summary of the method: as §1

ETV1 = ETV1 (Homo sapiens, UniProt P50549 1-477); conditions: protein: recombinant; tags: N-terminal GST; dsDNA, one strand shown
Chain of ETV1 (P50549 whole entry): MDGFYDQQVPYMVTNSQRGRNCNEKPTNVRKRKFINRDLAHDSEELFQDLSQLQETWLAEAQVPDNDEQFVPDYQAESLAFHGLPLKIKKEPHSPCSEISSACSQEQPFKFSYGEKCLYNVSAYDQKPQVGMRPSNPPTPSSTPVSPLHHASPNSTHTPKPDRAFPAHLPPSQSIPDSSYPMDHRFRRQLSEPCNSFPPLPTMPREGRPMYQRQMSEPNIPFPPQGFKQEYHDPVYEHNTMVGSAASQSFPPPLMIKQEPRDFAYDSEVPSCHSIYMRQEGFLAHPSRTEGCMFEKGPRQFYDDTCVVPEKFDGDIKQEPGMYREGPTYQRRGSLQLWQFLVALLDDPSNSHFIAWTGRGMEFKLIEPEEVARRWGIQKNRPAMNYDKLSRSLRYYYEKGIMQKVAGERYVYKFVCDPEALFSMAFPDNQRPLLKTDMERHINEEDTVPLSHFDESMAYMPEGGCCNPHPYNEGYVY
Summary of the method: as §1

ERF = target: T6, ERF (Homo sapiens, UniProt P50548 1-548); conditions: protein: recombinant; tags: N-terminal GST; dsDNA, one strand shown
T6 sequence: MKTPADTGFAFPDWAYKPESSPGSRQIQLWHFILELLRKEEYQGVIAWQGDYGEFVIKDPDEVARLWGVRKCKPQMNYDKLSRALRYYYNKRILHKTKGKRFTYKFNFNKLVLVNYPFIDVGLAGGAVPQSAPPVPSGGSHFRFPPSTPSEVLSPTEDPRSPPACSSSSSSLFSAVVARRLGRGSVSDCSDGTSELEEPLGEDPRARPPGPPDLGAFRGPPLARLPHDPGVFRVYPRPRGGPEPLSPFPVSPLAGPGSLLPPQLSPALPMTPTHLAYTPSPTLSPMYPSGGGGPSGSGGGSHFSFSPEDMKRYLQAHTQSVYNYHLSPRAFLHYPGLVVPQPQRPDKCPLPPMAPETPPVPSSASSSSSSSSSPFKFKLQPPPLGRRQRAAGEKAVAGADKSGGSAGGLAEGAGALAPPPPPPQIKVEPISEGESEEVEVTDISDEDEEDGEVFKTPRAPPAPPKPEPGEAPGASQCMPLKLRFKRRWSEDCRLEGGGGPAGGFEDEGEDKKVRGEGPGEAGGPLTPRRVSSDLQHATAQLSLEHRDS
Summary of the method: as §1

ETV3L = target: T7, ETV3L (Homo sapiens, UniProt Q6ZN32 1-361); conditions: protein: recombinant; tags: N-terminal GST; dsDNA, one strand shown
T7 sequence: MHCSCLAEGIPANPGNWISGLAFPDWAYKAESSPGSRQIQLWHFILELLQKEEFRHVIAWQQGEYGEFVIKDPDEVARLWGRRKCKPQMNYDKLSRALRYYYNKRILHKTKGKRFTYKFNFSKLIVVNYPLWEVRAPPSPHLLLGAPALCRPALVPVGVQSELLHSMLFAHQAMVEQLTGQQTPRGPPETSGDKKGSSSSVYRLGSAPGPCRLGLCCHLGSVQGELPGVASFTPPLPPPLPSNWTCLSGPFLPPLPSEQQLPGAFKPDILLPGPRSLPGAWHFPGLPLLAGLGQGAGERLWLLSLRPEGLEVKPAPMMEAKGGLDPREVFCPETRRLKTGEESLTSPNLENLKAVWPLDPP
Summary of the method: as §1

ETS2 = target: T8, ETS2 (Homo sapiens, UniProt P15036 1-469); conditions: protein: recombinant; tags: N-terminal GST; dsDNA, one strand shown
T8 sequence: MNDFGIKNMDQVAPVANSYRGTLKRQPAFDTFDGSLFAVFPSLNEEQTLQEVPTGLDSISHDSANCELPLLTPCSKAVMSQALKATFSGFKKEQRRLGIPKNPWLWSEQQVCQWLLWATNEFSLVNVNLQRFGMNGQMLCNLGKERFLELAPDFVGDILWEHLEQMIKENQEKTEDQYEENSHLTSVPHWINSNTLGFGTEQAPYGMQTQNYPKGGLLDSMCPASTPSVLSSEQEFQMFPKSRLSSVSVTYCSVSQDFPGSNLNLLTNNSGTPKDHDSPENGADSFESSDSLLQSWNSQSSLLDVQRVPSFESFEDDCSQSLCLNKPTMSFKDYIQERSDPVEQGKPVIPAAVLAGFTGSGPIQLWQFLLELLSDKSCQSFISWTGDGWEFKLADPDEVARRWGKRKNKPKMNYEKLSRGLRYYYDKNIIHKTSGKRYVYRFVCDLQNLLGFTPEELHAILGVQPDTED
Summary of the method: as §1

SPDEF = target: T9, SPDEF (Homo sapiens, UniProt O95238 1-335); conditions: protein: recombinant; tags: N-terminal GST; dsDNA, one strand shown
T9 sequence: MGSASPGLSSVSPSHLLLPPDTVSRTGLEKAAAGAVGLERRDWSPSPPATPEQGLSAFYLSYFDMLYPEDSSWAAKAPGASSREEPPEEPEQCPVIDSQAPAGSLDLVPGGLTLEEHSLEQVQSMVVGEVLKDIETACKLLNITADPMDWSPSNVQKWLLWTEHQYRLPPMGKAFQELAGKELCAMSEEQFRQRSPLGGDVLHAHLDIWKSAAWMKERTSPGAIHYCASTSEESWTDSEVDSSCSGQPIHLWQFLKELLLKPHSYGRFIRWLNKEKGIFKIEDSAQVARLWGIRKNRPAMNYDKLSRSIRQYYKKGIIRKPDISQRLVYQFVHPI
Summary of the method: as §1

ETV7 = target: T10, ETV7 (Homo sapiens, UniProt Q9Y603 1-341); conditions: protein: recombinant; tags: N-terminal GST; dsDNA, one strand shown
T10 sequence: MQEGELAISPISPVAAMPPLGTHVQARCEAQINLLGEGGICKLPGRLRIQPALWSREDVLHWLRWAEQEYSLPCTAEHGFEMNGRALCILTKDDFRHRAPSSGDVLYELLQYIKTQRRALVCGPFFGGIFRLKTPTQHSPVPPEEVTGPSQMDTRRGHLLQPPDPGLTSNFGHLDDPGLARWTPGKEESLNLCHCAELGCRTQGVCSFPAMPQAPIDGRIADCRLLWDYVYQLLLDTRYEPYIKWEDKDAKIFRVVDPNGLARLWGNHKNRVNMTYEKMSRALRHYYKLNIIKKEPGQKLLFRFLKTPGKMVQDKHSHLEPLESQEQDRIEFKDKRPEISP
Summary of the method: as §1

ELF5 = target: T11, ELF5 (Homo sapiens, UniProt Q9UKW6-2 1-255); conditions: protein: recombinant; tags: N-terminal GST; dsDNA, one strand shown
T11 sequence: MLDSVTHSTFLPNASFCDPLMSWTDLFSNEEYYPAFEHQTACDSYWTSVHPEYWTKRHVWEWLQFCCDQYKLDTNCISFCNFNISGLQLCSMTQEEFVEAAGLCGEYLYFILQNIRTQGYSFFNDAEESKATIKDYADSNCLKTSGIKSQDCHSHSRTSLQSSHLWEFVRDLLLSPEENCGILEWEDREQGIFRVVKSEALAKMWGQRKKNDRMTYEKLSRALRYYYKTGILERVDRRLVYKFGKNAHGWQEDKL
Summary of the method: as §1

ETV3 = target: T12, ETV3 (Homo sapiens, UniProt P41162-2 1-143); conditions: protein: recombinant; tags: N-terminal GST; dsDNA, one strand shown
T12 sequence: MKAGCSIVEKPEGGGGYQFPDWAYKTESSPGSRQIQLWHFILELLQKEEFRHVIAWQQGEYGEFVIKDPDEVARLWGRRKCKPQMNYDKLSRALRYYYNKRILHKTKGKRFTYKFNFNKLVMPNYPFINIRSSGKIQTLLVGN
Summary of the method: as §1

ETV6 = ETV6 (Homo sapiens, UniProt P41212 1-452); conditions: protein: recombinant; tags: N-terminal GST; dsDNA, one strand shown
Chain of ETV6 (P41212 whole entry): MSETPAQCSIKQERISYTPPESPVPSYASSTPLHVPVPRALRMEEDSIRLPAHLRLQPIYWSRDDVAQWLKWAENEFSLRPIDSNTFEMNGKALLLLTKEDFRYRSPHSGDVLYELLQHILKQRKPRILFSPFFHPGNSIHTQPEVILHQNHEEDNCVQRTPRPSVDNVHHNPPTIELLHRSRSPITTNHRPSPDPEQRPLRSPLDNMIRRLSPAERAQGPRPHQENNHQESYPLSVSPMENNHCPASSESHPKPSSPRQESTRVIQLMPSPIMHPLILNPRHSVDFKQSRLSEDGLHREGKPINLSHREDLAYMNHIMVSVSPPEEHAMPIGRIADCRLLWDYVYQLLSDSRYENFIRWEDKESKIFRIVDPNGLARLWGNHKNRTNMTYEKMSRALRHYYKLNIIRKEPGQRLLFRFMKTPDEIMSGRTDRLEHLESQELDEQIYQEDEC
Summary of the method: as §1

Sequence: ATAGCT
- binding signal (FEV): 1.16 fold enrichment (6-mer frequency, TF over GST control)
- binding signal (ETV5): 1.2 fold enrichment (6-mer frequency, TF over GST control)
- binding signal (HSF1): 1.06 fold enrichment (6-mer frequency, TF over GST control)
- binding signal (SPIC): 1.15 fold enrichment (6-mer frequency, TF over GST control)
- binding signal (ELF4): 1.07 fold enrichment (6-mer frequency, TF over GST control)
- binding signal (ELK4): 1.25 fold enrichment (6-mer frequency, TF over GST control)
- binding signal (ETV2): 1.27 fold enrichment (6-mer frequency, TF over GST control)
- binding signal (ELF3): 1.26 fold enrichment (6-mer frequency, TF over GST control)
- binding signal (CRX): 1.26 fold enrichment (6-mer frequency, TF over GST control)
- binding signal (ETV1): 1.11 fold enrichment (6-mer frequency, TF over GST control)
- binding signal (ERF): 1.2 fold enrichment (6-mer frequency, TF over GST control)
- binding signal (ETV3L): 1.13 fold enrichment (6-mer frequency, TF over GST control)
- binding signal (ETS2): 1.1 fold enrichment (6-mer frequency, TF over GST control)
- binding signal (SPDEF): 1.07 fold enrichment (6-mer frequency, TF over GST control)
- binding signal (ETV7): 1.31 fold enrichment (6-mer frequency, TF over GST control)
- binding signal (ELF5): 1.07 fold enrichment (6-mer frequency, TF over GST control)
- binding signal (ETV3): 1.12 fold enrichment (6-mer frequency, TF over GST control)
- binding signal (ETV6): 1.13 fold enrichment (6-mer frequency, TF over GST control)
